Measurements: PubChem BioAssay (Tox21)
Where “and” joins values, the source holds several entries; their conditions need not be identical. Equal values may be shown once. Inconclusive results are not listed. Entries that show only a call come without a potency. Some compounds were tested as several samples or in several runs, with calls that do not always agree. Calls of active or inactive are those of the source. Unless noted, calls follow the shape of the dose curve; as a rule, active = well fitted curve in the direction sought with a large enough effect in the repeat runs; inconclusive = weak or mixed curves; inactive = no such curve, though single readings can be large; an effect the other way counts as inactive or inconclusive.

What was measured:
[1] = qHTS assay to identify small molecule agonists of the RXR signaling pathway - cell viability counter screen (AID 1159529); also: nearly all actives have a fitted effect of over 50% in size; also: potency is read from the fitted curve at half-maximal effect
Method in brief: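 Steps: seed RXR-alpha-UAS-bla HEK 293T cells in assay medium containing 2% charcoal-stripped FBS; incubate 5 hr; add compounds in DMSO; incubate 16 hr at 37 C; after the bla read, add CellTiter-Glo and read luminescence at 30 min.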

[2] = qHTS assay to identify small molecule antagonists of the retinoid acid receptor (RAR) signaling pathway - cell viability counter screen (AID 1159551); also: nearly all actives have a fitted effect of over 35% in size; also: potency is read from the fitted curve at half-maximal effect
Method in brief: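 Measured by luminescent ATP detection, viability reflects C3RL4 cells treated 6 h at 37 C with test chemicals in the presence of 1 uM (final) retinol.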

[3] = qHTS assay to identify small molecule antagonists of the retinoic acid receptor (RAR) signaling pathway (AID 1159552; also: nearly all actives have a fitted effect of over 50% in size; also: potency is read from the fitted curve at half-maximal effect)
Method in brief: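 Retinol at 1 uM final stimulated RARE-luciferase expression in C3RL4 cells exposed to test compounds for 6 hr at 37 C. Reduced luminescence, read 30 min after detection reagent, indicated pathway antagonism.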

[4] = qHTS assay to identify small molecule antagonists of the estrogen related receptor (ERR) signaling pathway from Tox21 library - cell viability counter screen (AID 1224834); also: nearly all actives have a fitted effect of over 30% in size; also: potency is read from the fitted curve at half-maximal effect
Method in brief: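 Seeded ERR cells were rested 6 h at 37 C/5% CO2 before compounds, positive and negative controls or DMSO were added. Incubation continued for 17.5 h, and viability was then quantified by CellTiter-Fluor fluorescence.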

[5] = target: Luciferin 4-monooxygenase (Photinus pyralis) (UniProt P08659); assay: qHTS assay to identify small molecule inhibitors of firefly luciferase (AID 1224835); also: nearly all actives have a fitted effect of over 25% in size; also: potency is read from the fitted curve at half-maximal effect
Method in brief: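 Inhibition of purified Photinus luciferase is measured by luminescence. Substrate levels (D-luciferin, ATP) sit at their KM values. Each compound is tested in a concentration series.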

[6] = qHTS assay to identify small molecule antagonists of the constitutive androstane receptor (CAR) signaling pathway - cell viability counter screen (AID 1224837); also: nearly all actives have a fitted effect of over 45% in size; also: potency is read from the fitted curve at half-maximal effect
Method in brief: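 To flag cytotoxic false antagonists, HepG2 hCAR/CYP2B6-2.2kb cells were treated 23 hr with 15-concentration compound series and 50 nM CITCO at 37 C/5% CO2; CellTiter-Fluor fluorescence was the measured end point.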

[7] = target: Nuclear receptor subfamily 1 group I member 3 (Homo sapiens) (UniProt Q14994); assay: qHTS assay to identify small molecule antagonists of the constitutive androstane receptor (CAR) signaling pathway (AID 1224838);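 also: HepG2 cells stably expressing hCAR with CYP2B6 luciferase reporter stimulated by CITCO; nearly all actives have a fitted effect of over 40% in size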; also: potency is read from the fitted curve at half-maximal effect
Method in brief: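 Human hepatoma HepG2 cells expressing hCAR and a CYP2B6 promoter (2.2 kb) luciferase construct; compound titration (15 points) with 50 nM CITCO final, 24 h at 37 C/5% CO2; luminescence via ONE-Glo after 30 min at room temperature.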

[8] = target: Nuclear receptor subfamily 1 group I member 3 (Homo sapiens) (UniProt Q14994); assay: qHTS assay to identify small molecule agonists of the constitutive androstane receptor (CAR) signaling pathway (AID 1224839);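 also: HepG2 cells stably carrying human CAR and a CYP2B6 luciferase reporter; series mostly up to about 92 µM; nearly all actives have a fitted effect of over 15% in size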
Method in brief: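 Cells were plated and incubated 4 hrs, then dosed with compounds at 15 concentrations. PK11195 was added to 0.75 uM final. After 24 hrs at 37 C, luciferase luminescence was measured.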

[9] = qHTS assay to identify small molecule agonists of the estrogen related receptor signaling pathway with the pleiotropic PPARgamma coactivator (PGC) from Tox21 10K library (AID 1224842); also: nearly all actives have a fitted effect of over 15% in size
Method in brief: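 Luminescence from One-Glo (30 min, room temperature) measured after PGC/ERR cells had 18 h at 37 C with pinned compound (23 nL in DMSO). Cells had been seeded at 2,000 per well and pre-incubated 6 h.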

[10] = qHTS assay to identify small molecule antagonists of the estrogen related receptor signaling pathway with the pleiotropic PPARgamma coactivator (PGC) from Tox21 10K library - cell viability counter screen (AID 1224840; active = well fitted cell-killing curve with a large enough effect in the repeat runs, not every such curve was filed as active; also: nearly all actives have a fitted effect of over 40% in size; also: potency is read from the fitted curve at half-maximal effect)
Method in brief: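 Seeded PGC/ERR cells (2,000/well, 6 h, 37 C/5% CO2) get compound by pin tool; 17.5 h incubation at 37 C; CellTiter-Fluor added, 30 min, fluorescence measured.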

[11] = qHTS assay to identify small molecule antagonists of the estrogen related receptor signaling pathway with the pleiotropic PPARgamma coactivator (PGC) from Tox21 10K library (AID 1224841; call rule not given here; also: actives are mostly falling curves and most rising ones were filed inactive; nearly all actives have a fitted effect of over 50% in size; also: potency is read from the fitted curve at half-maximal effect)
Method in brief: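 Test chemicals dissolved in DMSO were applied to pre-incubated (6 h) PGC/ERR cells at 2,000 cells/well for an 18 h, 37 C treatment; reporter luminescence was then read using One-Glo.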

[12] = qHTS assay to identify small molecule agonists of the retinoic acid receptor (RAR) signaling pathway (AID 1159553)
Method in brief: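 6 hr compound exposure (DMSO vehicle) of overnight-plated C3RL4 RARE-luc cells at 37 C; luminescence quantified after 30 min RT with luciferase reagent.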

[13] = target: Thyrotropin receptor (Homo sapiens) (UniProt P16473); assay: qHTS assay to identify small molecule agonists of the thyroid stimulating hormone receptor (TSHR) signaling pathway (AID 1224843; calls by dose curve; also: nearly all actives have a fitted effect of over 45% in size)
Method in brief: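 Agonist activity read as cAMP rise via d2/cryptate HTRF competition, 1 h room-temperature detection, in HEK293 cells expressing TSHR. Fifteen-point titrations, each run in triplicate, with a 30 min room-temperature incubation beforehand.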

[14] = qHTS assay to identify small molecule agonists of the constitutive androstane receptor (CAR) signaling pathway - cell viability counter screen (AID 1224836); also: nearly all actives have a fitted effect of over 45% in size; also: potency is read from the fitted curve at half-maximal effect
Method in brief: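 Cells were seeded and incubated 4 hrs. Compounds were added across 15 concentrations together with PK11195 at 0.75 uM final. Plates were incubated 23 hrs at 37 C. CellTiter-Fluor was added and fluorescence measured.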

Sequence of Luciferin 4-monooxygenase (Photinus pyralis) (P08659 whole entry, looked up): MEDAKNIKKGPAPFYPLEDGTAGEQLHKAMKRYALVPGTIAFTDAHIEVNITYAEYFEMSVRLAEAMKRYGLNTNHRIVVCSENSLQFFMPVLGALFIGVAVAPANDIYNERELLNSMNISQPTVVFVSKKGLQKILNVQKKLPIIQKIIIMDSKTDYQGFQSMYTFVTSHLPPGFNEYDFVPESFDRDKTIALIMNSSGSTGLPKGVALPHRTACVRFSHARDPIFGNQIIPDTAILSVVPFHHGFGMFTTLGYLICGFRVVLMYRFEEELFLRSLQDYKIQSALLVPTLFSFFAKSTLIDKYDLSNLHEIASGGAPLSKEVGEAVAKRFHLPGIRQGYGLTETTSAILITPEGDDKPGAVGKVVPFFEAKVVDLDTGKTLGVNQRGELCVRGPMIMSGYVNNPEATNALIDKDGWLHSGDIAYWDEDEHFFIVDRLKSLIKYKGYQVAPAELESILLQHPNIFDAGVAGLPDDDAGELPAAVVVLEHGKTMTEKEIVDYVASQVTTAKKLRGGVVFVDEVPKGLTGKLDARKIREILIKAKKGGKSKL
Sequence of Thyrotropin receptor (Homo sapiens) (P16473 whole entry, looked up): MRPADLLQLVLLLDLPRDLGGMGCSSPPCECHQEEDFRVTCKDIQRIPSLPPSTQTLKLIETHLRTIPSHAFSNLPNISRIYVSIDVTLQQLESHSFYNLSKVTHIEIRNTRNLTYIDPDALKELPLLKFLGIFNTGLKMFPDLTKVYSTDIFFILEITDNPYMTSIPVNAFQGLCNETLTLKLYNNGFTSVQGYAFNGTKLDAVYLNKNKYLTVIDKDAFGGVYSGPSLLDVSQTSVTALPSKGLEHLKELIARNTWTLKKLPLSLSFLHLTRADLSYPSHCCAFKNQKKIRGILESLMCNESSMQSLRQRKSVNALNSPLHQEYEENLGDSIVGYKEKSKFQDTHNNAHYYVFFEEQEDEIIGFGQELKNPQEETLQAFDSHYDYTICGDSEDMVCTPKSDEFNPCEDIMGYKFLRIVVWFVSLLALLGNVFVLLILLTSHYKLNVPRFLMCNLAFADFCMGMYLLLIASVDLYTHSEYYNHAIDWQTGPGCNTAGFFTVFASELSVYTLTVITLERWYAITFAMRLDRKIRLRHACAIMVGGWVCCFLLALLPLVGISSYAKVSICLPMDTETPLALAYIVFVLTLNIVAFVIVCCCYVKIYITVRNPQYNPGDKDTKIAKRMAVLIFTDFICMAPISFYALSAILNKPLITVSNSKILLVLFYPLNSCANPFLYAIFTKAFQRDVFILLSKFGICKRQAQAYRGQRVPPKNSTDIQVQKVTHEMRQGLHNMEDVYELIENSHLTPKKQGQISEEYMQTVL
Sequence of Nuclear receptor subfamily 1 group I member 3 (Homo sapiens) (Q14994 whole entry, looked up): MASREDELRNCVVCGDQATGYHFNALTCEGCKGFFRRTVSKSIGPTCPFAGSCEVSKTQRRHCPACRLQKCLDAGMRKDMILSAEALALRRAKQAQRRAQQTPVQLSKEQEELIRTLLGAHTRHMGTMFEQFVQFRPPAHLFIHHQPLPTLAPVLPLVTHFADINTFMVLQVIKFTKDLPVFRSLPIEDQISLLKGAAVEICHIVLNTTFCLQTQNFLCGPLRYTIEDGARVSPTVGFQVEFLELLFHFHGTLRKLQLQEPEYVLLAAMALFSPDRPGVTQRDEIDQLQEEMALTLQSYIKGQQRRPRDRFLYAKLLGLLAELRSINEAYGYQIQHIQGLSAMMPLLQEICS

Compound: CCCCCCCC/C=C/CCCCCCCC1=NCCN1CCO
- Potency [1]: 49 µM (active)
- Potency [2]: 68.6 µM (active)
- Potency [3]: 61.1 µM (active)
- Potency [4]: 54.5 µM (active)
- Potency [5]: inactive
- Potency [6]: 68.6 µM (active)
- Potency [7]: 61.1 µM (active)
- Potency [8]: inactive
- Potency [9]: inactive

Compound: Cc1cccc2c1cc1ccc3cccc4ccc2c1c34
- Potency [1]: inactive
- Potency [2]: inactive
- Potency [3]: inactive
- Potency [4]: inactive
- Potency [5]: inactive
- Potency [7]: inactive
- Potency [10]: inactive
- Potency [11]: inactive
- Potency [9]: inactive

Compound: Cc1onc(-c2ccccc2Cl)c1C(=O)N[C@@H]1C(=O)N2[C@@H]1SC(C)(C)[C@@H]2C(=O)O
- Potency [1]: inactive
- Potency [2]: inactive
- Potency [3]: inactive
- Potency [12]: inactive
- Potency [4]: inactive
- Potency [5]: inactive
- Potency [10]: inactive
- Potency [13]: inactive

Compound: Oc1c(Cl)cc(Cl)c2cccnc12
- Potency [1]: 0.952 µM (active)
- Potency [2]: inactive
- Potency [3]: inactive
- Potency [4]: 13.3 µM (active)
- Potency [5]: inactive
- Potency [14]: inactive
- Potency [8]: inactive
- Potency [10]: 26.6 µM (active)
- Potency [9]: inactive
- Potency [13]: inactive

Compound: Cc1oc(-c2ccccc2)nc1CCC(=O)c1ccc(CC2SC(=O)NC2=O)cc1 (centres undefined)
- Potency [1]: inactive
- Potency [2]: inactive
- Potency [3]: inactive
- Potency [12]: inactive
- Potency [5]: inactive
- Potency [14]: inactive
- Potency [7]: inactive
- Potency [10]: inactive
- Potency [11]: inactive
- Potency [9]: inactive
- Potency [13]: inactive

Compound: CCOC(=O)O[C@H](C)OC(=O)c1ccc2c(c1)cc(C(=O)NC1CCN(C(C)C)CC1)n2Cc1cc(-c2ccc(Cl)s2)on1
- Potency [1]: 6.46 µM (active)
- Potency [2]: 28.6 µM (active)
- Potency [3]: 12.8 µM (active)
- Potency [4]: 28.6 µM (active)
- Potency [5]: inactive
- Potency [6]: 64.1 µM (active)
- Potency [7]: 64.1 µM (active)
- Potency [8]: inactive
- Potency [10]: 22.7 µM (active)

Compound: CCCCc1oc2ccc(NS(C)(=O)=O)cc2c1C(=O)c1ccc(OCCCN(CCCC)CCCC)cc1
- Potency [1]: 9.52 µM (active)
- Potency [2]: 26.6 µM (active)
- Potency [3]: 16.8 µM (active)
- Potency [4]: 21.1 µM (active)
- Potency [5]: inactive
- Potency [8]: inactive
- Potency [10]: 18.8 µM (active)
- Potency [9]: inactive
- Potency [13]: inactive

Compound: CC(C)(C)c1ccc(C(=O)O)cc1
- Potency [1]: inactive
- Potency [2]: inactive
- Potency [3]: inactive
- Potency [12]: inactive
- Potency [4]: inactive
- Potency [5]: 35.6 µM (active)
- Potency [14]: inactive
- Potency [10]: inactive
- Potency [13]: inactive

Compound: O=c1[nH]sc2cc(Cl)ccc12
- Potency [1]: 26.8 µM (active)
- Potency [2]: inactive
- Potency [3]: inactive
- Potency [4]: inactive
- Potency [5]: 17.4 µM (active)
- Potency [14]: inactive
- Potency [7]: 0.001 µM (active)
- Potency [8]: inactive
- Potency [10]: inactive
- Potency [11]: 298 nM (active)
- Potency [9]: inactive
- Potency [13]: inactive

Compound: O=C1C=CC(=O)N1
- Potency [1]: 22.5 µM (active)
- Potency [2]: 31.4 µM (active)
- Potency [3]: 8.86 µM (active)
- Potency [4]: 49.8 µM (active)
- Potency [5]: 32.6 µM (active)
- Potency [14]: 55.9 µM (active)
- Potency [6]: 55.9 µM (active)
- Potency [7]: 31.4 µM (active)
- Potency [8]: inactive
- Potency [10]: 44.4 µM (active)
- Potency [9]: inactive

Compound: CC[C@H]1O[C@]2(CC[C@@H]1C)C[C@@H]1C[C@@H](C/C=C(\C)C[C@@H](C)/C=C/C=C3\CO[C@@H]4[C@H](O)C(C)=C[C@@H](C(=O)O1)[C@]34O)O2
- Potency [1]: 19.3 µM (active)
- Potency [2]: 68 µM (active)
- Potency [3]: 42.9 µM (active)
- Potency [4]: 60.6 µM (active)
- Potency [5]: inactive
- Potency [14]: 68 µM (active)
- Potency [6]: 60.6 µM (active)
- Potency [8]: inactive
- Potency [10]: 60.6 µM (active)
- Potency [11]: 19200 nM (active)
- Potency [9]: inactive

Compound: Cc1cc(C2CCCCC2)n(O)c(=O)c1
- Potency [1]: inactive
- Potency [2]: inactive
- Potency [3]: inactive
- Potency [4]: 9.44 µM (active)
- Potency [5]: inactive
- Potency [6]: 29.8 µM (active)
- Potency [10]: 26.6 µM (active)

Compound: C[C@H]1[C@H]2CC[C@H]3[C@@H]4CC=C5C[C@@H](N(C)C)CC[C@]5(C)[C@H]4CC[C@]23CN1C
- Potency [1]: inactive
- Potency [2]: inactive
- Potency [3]: inactive
- Potency [12]: inactive
- Potency [5]: inactive
- Potency [6]: inactive
- Potency [7]: inactive
- Potency [8]: inactive
- Potency [10]: inactive
- Potency [11]: inactive
- Potency [9]: inactive
- Potency [13]: inactive

Compound: NC(=O)NS(=O)(=O)c1ccc(N)cc1
- Potency [1]: inactive
- Potency [2]: inactive
- Potency [3]: inactive
- Potency [12]: inactive
- Potency [5]: inactive
- Potency [14]: inactive
- Potency [6]: inactive
- Potency [7]: inactive
- Potency [10]: inactive
- Potency [13]: inactive

Compound: C/C(=C(/OCCOc1ccc(Cl)cc1)c1ccc(Cl)cc1Cl)n1ccnc1
- Potency [1]: inactive
- Potency [2]: inactive
- Potency [3]: inactive
- Potency [4]: inactive
- Potency [5]: inactive
- Potency [14]: inactive
- Potency [6]: inactive
- Potency [7]: inactive
- Potency [8]: inactive
- Potency [10]: inactive
- Potency [13]: inactive

Compound: CCCCC(CC)COP(=O)(O)OCC(CC)CCCC (centres undefined)
- Potency [1]: inactive
- Potency [2]: inactive
- Potency [3]: inactive and 48.6 µM (active)
- Potency [12]: inactive
- Potency [4]: 48.6 µM (active)
- Potency [14]: inactive
- Potency [6]: inactive
- Potency [7]: inactive
- Potency [8]: inactive
- Potency [10]: inactive
- Potency [11]: 27.4 µM (active) and 21.7 µM (active)
- Potency [9]: inactive

Compound: CC(=O)OCC(C)OC(C)=O (centres undefined)
- Potency [1]: inactive
- Potency [2]: inactive
- Potency [3]: inactive
- Potency [4]: inactive
- Potency [5]: inactive
- Potency [14]: inactive
- Potency [6]: inactive
- Potency [10]: inactive
- Potency [13]: inactive
